KB-3-1 cytotox = kills parental KB-3-1 adenocarcinoma cells; 1.4% of 400,000 active; Potency, µM (series often up to 46.1 µM), usual class: cytotoxic; AID 1347075; KB-3-1 viability, CellTiter-Glo ATP luminescence, 72 h; note: potency is the fitted concentration of half-maximal effect; nearly all actives have a fitted effect of over 60% in size
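Cells are dispensed, compounds pinned in, plates held at 37 °C for 72 h, then CellTiter-Glo is added and luminescence read after 10 minutes. Cell line: parental KB-3-1 in phenol-red-free DMEM, 10% FBS.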
A549 tox = counter-screen for Nrf2 inhibitors: cytotoxicity in A549 cells | A549 ARE-Fluc cells, CellTiter-Fluor viability, 18-24 h | Potency, µM (titrated, usually from 46 µM), inactives show at the highest dose activity change, negative = cytotoxicity, most hits filed as inhibitors | 0.16% of 390,000 active; note: potency is the fitted concentration of half-maximal effect
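A549 ARE-Fluc cells in 5% FBS OPTI-MEM, 5000 cells/well, rested 2 h then exposed to compounds in concentration-response for 18-24 h at 37 °C. Viability by CellTiter-Fluor fluorescence (Ex 405/Em 525) after 30 min; luciferase luminescence (BugLite, 15 min, RT) read afterwards.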
KB-V1 cytotox = kills drug-selected multidrug resistant KB-V1 cells; KB-V1 MDR cells viability, CellTiter-Glo, 72 h; Potency, µM (series often up to 46.1 µM), hits mostly cytotoxic; 3.4% of 400,000 active; note: potency is the fitted concentration of half-maximal effect; nearly all actives have a fitted effect of over 60% in size
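Cytotoxicity toward P-gp-expressing KB-V1 cells was determined as loss of CellTiter-Glo luminescence after 72 h at 37 degrees C. Compounds were tested in quantitative HTS format across a concentration range, with curves fitted to normalized data.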
Nrf2 inh = inhibitors of Nrf2 signaling; A549 ARE-Fluc reporter, luciferase luminescence, 18-24 h; Potency, µM (doses to about 46 µM), inactives show at the top dose activity change, negative = inhibition, hits mostly inhibitors; 2.1% of 360,000 active; note: potency is the fitted concentration of half-maximal effect; nearly all actives have a fitted effect of over 60% in size
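Quantitative HTS in A549 cells stably bearing an antioxidant response element-firefly luciferase construct. Inhibition of Nrf2-driven transcription was scored by luminescence after 18-24 h of compound exposure at 37 °C.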
Giardia kill = Giardia lamblia killing. Giardia lamblia trophozoite viability. activity change, % at 7.66 µM, hits read low. 0.15% of 340,000 active; in the data active = activity change below about -80%; inconclusive = between about -30% and that limit;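 note: parasites exposed to compound for two days anaerobically before the ATP read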
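Trophozoites 100 cells/well + cpd; 48 hrs, 37 deg C, anaerobic. ATPLite 1-Step added, 15-30 min RT, luminescence read (ATP-based viability).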
PI4K2A inh = inhibitors of human PI4K2A | Q9BTU6 | purified PI4K2A, ADP-Glo luminescence, 1 h; active compounds read low | activity change, negative = inhibition, % at 76.9 µM | 0.13% of 420,000 active | AID 1346378; in the data active = activity change below about -50%; inconclusive = mostly about -30% to -49%;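 note: -100% = wells without enzyme as full effect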
Target sequence (Q9BTU6 whole entry, looked up): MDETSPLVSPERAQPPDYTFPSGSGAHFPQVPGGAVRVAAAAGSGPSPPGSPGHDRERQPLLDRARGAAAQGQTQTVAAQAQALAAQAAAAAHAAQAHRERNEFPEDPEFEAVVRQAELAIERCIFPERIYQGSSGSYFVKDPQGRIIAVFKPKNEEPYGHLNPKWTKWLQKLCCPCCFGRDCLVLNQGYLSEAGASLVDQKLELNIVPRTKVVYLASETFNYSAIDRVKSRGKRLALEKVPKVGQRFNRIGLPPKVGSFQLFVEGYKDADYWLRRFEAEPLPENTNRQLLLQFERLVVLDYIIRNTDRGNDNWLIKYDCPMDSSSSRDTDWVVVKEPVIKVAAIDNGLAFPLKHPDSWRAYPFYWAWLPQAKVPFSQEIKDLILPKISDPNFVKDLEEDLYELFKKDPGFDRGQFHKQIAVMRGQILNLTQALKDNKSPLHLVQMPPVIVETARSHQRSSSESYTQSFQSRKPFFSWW
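ADP-Glo luminescence measured ADP generated by PI4K2A enzyme (4 ug/mL before mixing) with 1.2 mM PI substrate (pre-mix) and 300 microM ATP (pre-mix). Tris pH7.5 buffer with MgCl2, Triton X-100; 1 h reaction at ambient temperature.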
* = called active by the depositor; i = inactive; ? = inconclusive; nt = not tested or not shown; ! = not active in a repeat. Hits are enriched below; roughly 5.7% of the tested compounds scored in any of these assays. Unless noted, calls come from the whole dose curve; as a rule, active = well fitted curve in the direction sought with a large enough effect; inconclusive = small, poorly fitted or top-dose-only effect, or another doubt; inactive = no such curve, though single readings can be large; an effect the other way counts as inactive or inconclusive. Unless noted, % is set by controls: 0 for no effect and ±100 for the full control effect.

SMILES	KB-3-1 cytotox	A549 tox	KB-V1 cytotox	Nrf2 inh	Giardia kill	PI4K2A inh
COc1cc(CC#N)cc(OC)c1OC	nt	nt	nt	nt	nt	-0.3
C[C@]12CC[C@H]3[C@@H](CCC4=CC(=O)CC[C@@H]43)[C@@H]1CC[C@@H]2OC(=O)CCc1ccccc1	nt	nt	nt	nt	nt	-2.1
CCC(=NCc1ccc(F)cc1)c1c(O)n(C)c(=O)n(C)c1=O	?	-23.1%	14.6µM*	?	15.1	4.7
Nc1ncnc2c1ncn2[C@@H]1O[C@H](COP(=O)(O)CP(=O)(O)O)[C@@H](O)[C@H]1O	i	-10.3%	14.6µM*	-19.6%	1.7	-54.2*
CCCOc1ccc(C(=O)Nc2ccc(-c3cc4ccccc4oc3=O)c(C)c2)cc1	10.3µM*	-6.7%	?	5.8µM*	nt	1.7
COc1ccc(C(CNC(=O)Cc2ccc(Cl)c(Cl)c2)N2CCCCC2)cc1 (stereo not given)	nt	-10.4%	nt	8.6%	8.4	3.7
COc1cc(CC(C)N)cc2c1OCO2 (stereo not given)	nt	nt	nt	nt	nt	i
c1ccc(N2CCN(c3ncnc4c3nc3n4CCCC3)CC2)cc1	nt	-12.9%	nt	23.1µM*	nt	0.0
CCCCCCC(=O)N/N=C/c1c(O)n(CCCC)c(=S)[nH]c1=O	i	-16.0%	i	20.6µM*	43.5	-2.3
Cc1sc2c(c1C)C(c1ccc(C(C)(C)C)cc1)=NCC(=O)N2CC(=O)Nc1nccs1	?	-23.9%	20.6µM*	11.6µM*	7.8	2.1
Cn1c(=O)n(C)c2cc(CNCCc3ccc(F)cc3)ccc21	i	-9.0%	i	-28.1%	nt	2.0
COc1ccc(NS(=O)(=O)c2ccc3c(c2)oc(=O)n3C)cc1Cl	i	0.1%	?	14.6µM*	11.9	-4.4
CC(=O)[C@H]1CC[C@H]2[C@@H]3CC[C@H]4C[C@H](O)CC[C@]4(C)[C@H]3C(=O)C[C@]12C	i	1.3%	i	-24.7%	8.4	2.3
CCN(CC)c1ccc(CNCCc2ccccc2F)cc1	?	?	20.6µM*	0.3%	-4.5	-4.7
CC(O)C1C=CC=CC(=O)OC2CC3OC4C5OC5(C)C(O)CC4(COC(=O)C(O)C(C)CCO1)C2(C)C31CO1 (stereo not given)	0.206µM*	nt	?	0.259µM*	11.6	3.7
CC1(C)c2[nH]c3ccccc3c2C[C@H]2C(=O)N(Cc3ccccc3F)C(=O)N21	?	?	?	23.1µM*	6.7	-0.8
O=C(O)c1ccc([N+](=O)[O-])c([N+](=O)[O-])c1	?	-12.3%	i	-12.7%	10.2	-3.1
COC(=O)C1=C(c2ccc(-c3ccccc3)c(F)c2)C[C@@H]2CC[C@H]1N2C(=O)N1CCC(C)CC1	?	-7.2%	?	16.4µM*	4.4	0.0
CCCCN1C(=O)NC(=O)C2(Cc3c(nc4c(C)cccn4c3=O)N3CCc4ccccc4C32)C1=O (stereo not given)	i	-27.9%	14.6µM*	?	-8.7	2.0
COc1cc(CC(C)N)c(OC)cc1Br (stereo not given)	nt	nt	nt	nt	nt	i
O=S(=O)(c1ccc(Cl)cc1)N1CCC(n2cnc3cc(C(F)(F)F)ccc32)CC1	i	-10.7%	?	?	10.4	5.9
CC(C)(C)n1ncc2c(=O)n(Cc3cccc(Cn4cnc5c(cnn5C(C)(C)C)c4=O)c3F)cnc21	?	?	?	5.17µM*	0.1	1.1
COc1ccc(C(=O)CN2CCOCC2)cc1	i	nt	i	nt	nt	nt
CCOC(=O)[C@]12Cc3ccc(C)cc3[C@H]1N(C1CCCCC1)C(=O)c1ccccc12	1.16µM*	nt	2.31µM*	nt	nt	17.0
O=C(CN1CCN(c2ncc(C(F)(F)F)cc2Cl)CC1)N1CCN(c2ncc(C(F)(F)F)cc2Cl)CC1	?	?	i	11.2µM*	-0.3	-1.1
SMILES	KB-3-1 cytotox	A549 tox	KB-V1 cytotox	Nrf2 inh	Giardia kill	PI4K2A inh
COc1ccc(NC(=O)CSc2nc(-c3cccs3)cc(C(F)(F)F)n2)cc1Cl	i	-16.4%	5.17µM*	?	nt	2.1
c1ccc(CCn2nnnc2CN2CCC(n3nnc4ccccc43)CC2)cc1	i	-15.0%	5.8µM*	-17.3%	9.1	1.4
Cc1ccc(O)c(C(=O)c2cc(C(=O)NCCC(C)C)c(=O)n(CCC(C)C)c2)c1	i	-5.7%	?	?	16.8	-3.0
CCc1ccc(CNC(=O)C2CCN(C(=O)c3ccc(-n4c(C)cc5ccccc54)s3)CC2)cc1	?	-28.6%	i	18.4µM*	nt	-1.1
Cc1ncc([N+](=O)[O-])n1CCOc1nonc1N	i	-2.2%	i	2.6%	-86.5*	3.4
Cc1ccc(Cl)cc1N1CCN(c2ncnc3c2nc2n3CCCC2)CC1	nt	-6.1%	nt	?	nt	1.0
Cc1nn(C(C)(C)C)c(C)c1/C=N/OC(=O)Nc1ccc(Cl)c(Cl)c1	i	6.8%	i	1.84µM*	-18.4	-2.6
C[C@H](CO)N1C[C@H](C)[C@@H](CN(C)Cc2ccc(-c3ccccc3)cc2)Oc2c(NC(=O)c3ccncc3)cccc2C1=O	?	-18.6%	i	20.6µM*	5.2	-0.9
COc1ccc(CCNC(=O)c2ccc3c(c2)CCN3S(=O)(=O)c2ccc(C)cc2)cc1OC	i	-2.9%	i	?	nt	2.9
CC(C)CNC(=O)c1c(N)n(Cc2ccco2)c2nc3ccccc3nc12	?	-20.8%	16.4µM*	?	10.5	-16.0
COc1ccc(CCNc2nccn(-c3ccc(C)c(C)c3)c2=O)cc1OC	i	-18.9%	i	?	nt	-5.4
CCOC(=O)N1CCN(C(=O)Cn2ncc3c4ccccc4n(Cc4ccc(F)cc4)c3c2=O)CC1	?	-17.1%	i	?	nt	-2.1
Cc1cccc(N(CC(=O)NCCSc2ccc(Cl)cc2)S(=O)(=O)c2ccccc2)c1C	nt	-11.3%	nt	?	nt	-4.4
Nc1c(Cl)c(Cl)c(Cl)c(Cl)c1Cl	nt	nt	nt	nt	nt	i
CCOC(=O)c1c(C=O)c2ccccc2n1Cc1ccccc1	?	1.9%	20.6µM*	14.6%	-21.7	14.3
